Bioassay records deposited in PubChem by several laboratories.
Rows were chosen to be rich in hits. Some 4.1% of all compounds tested hit in one or more screens of this group.
IDE cell activ = activators of human insulin-degrading enzyme in cells; HEK cells, FAbeta-B cleavage, fluorescence polarization; 0% vehicle, 100% cell-free pure enzyme wells; P14735; activation, % at 5.96 µM; 0.073% of 340,000 active; AID 493087;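 active = activation above the mean of all tested compounds plus 3 SD, set per screening campaign, cut at about 17% in these data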
Target sequence (P14735 whole entry, looked up): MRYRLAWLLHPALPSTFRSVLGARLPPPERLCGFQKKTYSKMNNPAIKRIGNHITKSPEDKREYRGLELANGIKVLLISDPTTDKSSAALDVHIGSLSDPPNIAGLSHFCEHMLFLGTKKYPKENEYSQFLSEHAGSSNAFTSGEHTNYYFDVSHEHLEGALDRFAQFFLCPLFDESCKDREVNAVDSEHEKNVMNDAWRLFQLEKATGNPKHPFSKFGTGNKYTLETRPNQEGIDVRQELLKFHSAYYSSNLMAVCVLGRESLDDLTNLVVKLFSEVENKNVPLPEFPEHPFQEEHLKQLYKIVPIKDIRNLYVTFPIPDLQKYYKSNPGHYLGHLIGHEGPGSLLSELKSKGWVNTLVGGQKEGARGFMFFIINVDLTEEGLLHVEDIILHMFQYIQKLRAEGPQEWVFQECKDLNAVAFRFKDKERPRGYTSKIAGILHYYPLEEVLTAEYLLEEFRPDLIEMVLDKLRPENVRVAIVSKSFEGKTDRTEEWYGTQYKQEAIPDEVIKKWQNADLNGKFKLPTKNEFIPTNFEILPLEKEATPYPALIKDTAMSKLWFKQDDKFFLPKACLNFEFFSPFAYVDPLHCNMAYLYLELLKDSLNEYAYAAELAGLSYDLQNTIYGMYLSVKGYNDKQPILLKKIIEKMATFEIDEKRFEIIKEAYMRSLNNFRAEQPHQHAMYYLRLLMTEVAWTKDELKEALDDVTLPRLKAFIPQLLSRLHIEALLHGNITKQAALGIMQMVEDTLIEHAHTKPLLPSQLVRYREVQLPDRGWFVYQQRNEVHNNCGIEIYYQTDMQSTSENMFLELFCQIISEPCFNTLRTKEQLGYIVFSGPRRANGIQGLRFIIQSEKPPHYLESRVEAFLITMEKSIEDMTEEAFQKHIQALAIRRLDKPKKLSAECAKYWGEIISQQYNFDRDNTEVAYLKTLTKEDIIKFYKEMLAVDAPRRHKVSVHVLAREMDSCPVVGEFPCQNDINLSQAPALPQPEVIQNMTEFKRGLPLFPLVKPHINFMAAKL
CaV13 FRET inh = Disruptors of the CACNA1D IQ motif to Ca2+-dependent inactivation inhibitor domain association, primary screening, Förster resonance energy transfer in intact living …; HEK cells, CFP/YFP FRET ICDI-IQ, plate reader, 10 min; percent FRET-ratio fall versus neutral wells; inhibition, % at 12.3 µM; 0.098% of 340,000 active; AID 743397;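 active = mean replicate inhibition of at least 30% and at least 1% of replicates passing that level; inconclusive = only one of the two criteria is met; inactive = neither criterion is met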;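 also: 0% = median of the neutral control wells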
ALR H2O2 inh = blocks human ALR sulfhydryl oxidase activity; P55789; purified ALR, DTT oxidation, H2O2 HRP-luminol luminescence; inhibition, % (concentration not given with the values); 3.8% of 290,000 active; AID 485317;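 active = mean replicate inhibition above about 79%, with every replicate also reaching it, limit read from the data; inconclusive = only one of the two criteria met; inactive = mean below limit and not every replicate reaching it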
M18AAP inhibitor = PfM18AAP enzyme inhibition; inhibition, % at 7.35 µM; recombinant PfM18AAP, H-Glu-NHMec fluorogenic cleavage; 1.2% of 290,000 active;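 active = inhibition above the campaign mean inhibition over all tested compounds plus 3 SD, cut at about 28% in these data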;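 also: 0% = plate median of test compound wells and 100% = 2 mM ZnCl2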
PolyA inh = yeast polyadenylation inhibition; 0.02% of 300,000 active; activity score, % at 12 µM; S. cerevisiae SKY197-pL101 polyadenylation reporter, beta-gal luminescence; efflux-impaired pdr1/pdr3 knockout yeast; score 100 = 6 SD above DMSO; AID 1875;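 active = lowest replicate activity score at least 50, where 100 means six control SD above control mean; inconclusive = lowest score under 50 but half or more replicates reach 50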;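 also: yeast exposed to compound for 9 h at 30 °C; higher score means more reporter readthrough which indicates perturbed polyadenylation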
IDE inh = inhibits human insulin-degrading enzyme in HEK cells; P14735; FAbetaB cleavage, fluorescence polarization; 0.41% of 320,000 active; inhibition, % at 5.59 µM; AID 434962;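 active = percent inhibition above the average of all tested compounds plus 3 SD, set per screening campaign, cut at about 16% in these data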;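 also: IDE supplied by intact live HEK cells; FP after avidin binding of uncleaved biotin substrate so inhibition keeps polarization high; 0% = DMSO wells and 100% = 60 µM reference IDE inhibitor Ii1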
Numbers without * were called inactive; u = inconclusive; x = no result given.

SMILES	IDE cell activ	CaV13 FRET inh	ALR H2O2 inh	M18AAP inhibitor	PolyA inh	IDE inh
COc1ccc2nc(COC(=O)c3cccs3)c(C(C)=O)[n+]([O-])c2c1	-4	-3	-3	3	0	8
CCCCc1ccc(-c2csc(/C(C#N)=C\c3ccco3)n2)cc1	4	-26	84*	6	-13	2
CS(=O)(=O)C1=NSC2=NC(=O)/C(=C\c3cccn3-c3ccccc3Cl)C(=N)N21	-1	-2	26	6	25	-1
CCOC(=O)Cc1cc(=O)n2[nH]c(C)c(-c3ccc(Cl)cc3)c2n1	4	-8	99*	-1	-3	4
O=S1(=O)[C@H]2C[C@@H]3C=C[C@@]2(CN1Cc1cccc(F)c1)O3	5	-6	12	-1	20	-3
Cc1sc2nc(CSC(C)C(=O)Nc3ccc(C(N)=O)cc3)[nH]c(=O)c2c1C (stereo unspecified)	3	-2	100*	x	-3	-1
Cc1ccn2c(NC3CCCCC3)c(C(C)C)nc2c1	-5	-5	99*	-1	-3	-2
CS(=O)(=O)N1CCN=C1SCc1ccc([N+](=O)[O-])cc1	-1	-4	99*	2	11	-2
CCC(C)N(C(=O)COC(=O)CSc1ccc(C)c(C)c1)C1CCS(=O)(=O)C1 (stereo unspecified)	0	-6	-12	x	x	-1
CC(=O)NC(NC(=S)Nc1ccc(N=Nc2ccccc2)cc1)C(Cl)(Cl)Cl (stereo unspecified)	3	-5	-7	-3	-17	0
Nc1c(C(=O)N2CCOCC2)sc2nc3c(cc12)CCC3	-1	-5	6	1	-2	1
CCn1cc(C(=O)NCCCN2CCCC(C)C2)c(=O)c2cc(S(=O)(=O)N3CCOCC3)ccc21 (stereo unspecified)	-2	-2	-2	16	1	5
Cc1ccc(S(=O)(=O)/N=C(\c2ccccc2)N(C)S(=O)(=O)c2ccc(C)cc2)cc1	2	-7	2	8	1	3
O=C1/C(=C/c2ccccc2)CSc2sccc21	-2	x	-5	-8	-26	7
COc1ccc(C(N)CCc2ccco2)cc1 (stereo unspecified)	-3	-6	99*	-1	1	1
CC(Sc1nc(N)cc(=O)[nH]1)C(=O)Nc1nc2c(s1)CCCC2 (stereo unspecified)	2	-5	12	6	26	-1
COc1ccc(C(=O)Nc2cc(C(C)=O)c(C)oc2=O)cc1	3	-6	92*	-12	8	1
O=C(CN1C(=O)/C(=C\c2ccco2)SC1=S)Nc1ccc(O)cc1C(=O)O	-1	-3	39	39*	20	3
CCOC(=O)c1nnc(-c2ccccc2)nc1Sc1ccccc1Cl	5	-1	97*	-8	-31	0
CCSC1OC(C(COC(C)=O)OC(C)=O)C(OC(C)=O)C1NC(C)=S (stereo unspecified)	7	-10	x	x	x	x
Nc1c(-c2ccc(Cl)cc2)cnc2c(-c3ccccc3)cnn12	4	-2	x	1	-12	2
Cc1c(C(=O)N/N=C/c2ccc(N3CCOCC3)cc2)nc2ccccn12	3	-4	10	0	11	-2
O=C1CCCC2=C1C(c1cccs1)Nc1ccc3ncccc3c12 (stereo unspecified)	-3	-4	-12	3	-3	4
COc1ccc(NC2CC(=O)N(c3cccc([N+](=O)[O-])c3)C2=O)cc1 (stereo unspecified)	0	-7	89*	3	8	7
COC(=O)[C@@]12CCCCN1[C@H](c1ccc(-c3ccc(F)cc3)c(OC)c1)[C@@H]1C(=O)N(C)C(=O)[C@@H]12	7	-6	-14	x	x	0
SMILES	IDE cell activ	CaV13 FRET inh	ALR H2O2 inh	M18AAP inhibitor	PolyA inh	IDE inh
COC(C/C=C\C(=O)[C@@H](C)OCc1ccccc1)OC	x	x	47	x	1	-1
CCN1C(=O)/C(=C2/C=CC=CN2C)SC1=S	1	-6	99*	-11	-16	0
COc1cc(NC(=O)CSCc2cnn(-c3ccccc3)c2-n2cccc2)cc(OC)c1	-3	-6	x	-11	5	7
Cc1sc2nc3c4ccccc4c(NCc4ccco4)nn3c(=O)c2c1C	2	-3	98*	22	x	-4
CCC(C)NC(=O)c1ccc(CSc2nc3ccncc3n2Cc2ccc(F)cc2)cc1 (stereo unspecified)	2	-6	15	-4	1	2
COCCN=C1NN=C(c2ccc(NC(C)=O)cc2)CS1	-2	-5	u	28*	5	11
CC(C)=NNc1nc(-c2ccc(N3C(=O)CCC3=O)cc2)cs1	6	1	99*	28*	-1	-2
CCCCn1c(CCC(=O)O)ccc1-c1cccs1	4	-2	93*	-11	-7	9
COc1ccc(OCC(=O)Nc2ccc(Cl)cc2)cc1	6	-1	0	-10	13	-3
Cc1cc(C(=O)CCl)c(C)n1CCc1ccccc1	x	5	96*	1	-34	-2
Cc1cc(C(=O)N2CCN(c3ncccn3)CC2)c2cc(F)ccc2n1	3	-11	-4	-11	15	4
O=C(Nc1ccc(O)cc1)c1ccc2c(c1)C(=O)N(Cc1ccco1)C2=O	6	-6	100*	3	29	6
COc1cccc2cc(-c3ccnc(=S)[nH]3)oc12	x	x	99*	8	-8	39*
Cc1ccc(NC(=O)c2cc(NC(=O)/C=C\C(=O)O)ccc2N2CCCCC2)cc1	1	-2	99*	7	-1	0
CCN(C(=O)CN1CCN(c2ccccc2O)CC1)c1c(N)n(Cc2ccccc2)c(=O)[nH]c1=O	3	-12	98*	28*	10	-4
Cn1cnnc1SCc1ccc(C(=O)N/N=C(\CCC(=O)O)c2ccc(C(C)(C)C)cc2)cc1	2	-3	98*	2	x	-7
O=C(NC1CCCC1)C(c1ccccc1)N(Cc1ccccc1)C(=O)c1csnn1 (stereo unspecified)	1	-2	-6	9	7	0
COc1ccccc1-c1cnc2c(c1)C(=O)N([C@@H](C)CO)C[C@H](C)[C@H](CN(C)C)O2	x	-7	x	x	x	x
Cc1[nH]c2ccc(C(=O)N3CCN(c4ccccc4Cl)CC3)cc2c1C	3	-3	2	-11	-8	-2
O=C(NNS(=O)(=O)c1ccc(F)cc1)c1cc2ccccc2cc1O	-2	-4	98*	14	0	-4
